Experimental data from PubChem BioAssay (NCI).
About 79,000 compounds went through this panel and 15% of them were active in at least one assay; those are over-represented in the sample as a whole. The source made the active and inactive calls. Cut-off read from the data, not from the text of the source: active = growth inhibition above about 70%; inactive = the rest.

Experiments:
[1] = NCI Yeast Anticancer Drug Screen. Data for the rad50 strain (AID 155);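 note: 0% = growth of vehicle-only cultures of the same strain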; conditions: S. cerevisiae rad50 strain growth inhibition, active compounds read high
Outline: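 Inhibition values express reduced yeast growth in compound-treated cultures relative to vehicle-treated controls.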

[2] = NCI Yeast Anticancer Drug Screen. Data for the mec2-1 strain (AID 157); conditions: S. cerevisiae mec2-1 strain, active compounds read high
Outline: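 Vehicle-treated cultures served as reference for growth inhibition of compound-exposed mec2-1 yeast.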

[3] = NCI Yeast Anticancer Drug Screen. Data for the sgs1 mgt1 strain (AID 161);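 note: 0% = growth of cultures given vehicle only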; conditions: S. cerevisiae sgs1 mgt1 strain, active compounds read high
Outline: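 Mutant yeast exposed to compound; growth scored against vehicle-only wells.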

[4] = NCI Yeast Anticancer Drug Screen. Data for the cln2 rad14 strain (AID 165);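 note: 0% = growth equal to vehicle treated cultures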; conditions: S. cerevisiae cln2 rad14 strain, active compounds read high
Outline: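 Each compound was tested on cln2 rad14 yeast. Inhibition of growth was calculated against vehicle-exposed controls.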

[5] = NCI Yeast Anticancer Drug Screen. Data for the bub3 strain (AID 167); conditions: S. cerevisiae bub3 mutant strain, active compounds read high
Outline: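 Steps: expose the mutant yeast strain to compound; grow alongside vehicle-treated cultures; measure growth; express inhibition against the vehicle cultures.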

[6] = NCI Yeast Anticancer Drug Screen. Data for the mlh1 rad18 strain (AID 175); conditions: S. cerevisiae mlh1 rad18 strain growth inhibition, active compounds read high
Outline: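 Vehicle-treated cultures served as the reference for growth inhibition in a yeast strain carrying DNA damage repair alterations exposed to each compound.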

[7] = at 5.0 µM (retest, dose inferred, filed as 0.5)
[8] = at 50.0 µM (retest, dose inferred, filed as 5.0)

Measured: growth inhibition

COc1ccc(-c2c(C#N)cc(OC)c(OC)c2OC)c(C=O)c1
active: [4]; at 50.0 µM 80.2% | [5]; at 50.0 µM 75% | [6]; at 50.0 µM 76.3%
inactive: [1]; [7] 2% | [1]; [8] 24% | [1]; at 50.0 µM 43.4% | [2]; [7] -5% | [2]; [8] 29% | [2]; at 50.0 µM 31.8% | [3]; [7] -19% | [3]; [8] 62% | [3]; at 50.0 µM 40.9% | [4]; [7] 0% | [4]; [8] 11% | [5]; [7] -3% | [5]; [8] 26% | [6]; [7] 11% | [6]; [8] 57%

CCOC(=O)Oc1ccc(C)cc1[N+](=O)[O-]
active: [6]; at 50.0 µM 88.3%
inactive: [1]; [7] -1% | [1]; [8] 13% | [1]; at 50.0 µM 67.6% | [2]; [7] -4% | [2]; [8] 1% | [2]; at 50.0 µM 31.1% | [3]; [7] -1% | [3]; [8] 2% | [3]; at 50.0 µM 47.5% | [4]; [7] 2% | [4]; [8] 12% | [4]; at 50.0 µM 55.6% | [5]; [7] -1% | [5]; [8] 4% | [5]; at 50.0 µM 23.6% | [6]; [7] -3% | [6]; [8] 20%

Cc1cc(Cl)c(O)c(C(=O)C(=O)C(O)c2ccc3c(c2)OCO3)c1 (centres undefined)
inactive: [3]; [7] 37% | [4]; [7] 58% | [5]; [7] 64% | [6]; [7] 38%
active: [1]; [7] 98% | [1]; [8] 99% | [1]; at 50.0 µM 87.9% | [2]; [7] 96% | [2]; [8] 99% | [2]; at 50.0 µM 90% | [3]; [8] 99% | [3]; at 50.0 µM 82.1% | [4]; [8] 99% | [4]; at 50.0 µM 87.9% | [5]; [8] 94% | [5]; at 50.0 µM 87.9% | [6]; [8] 99% | [6]; at 50.0 µM 84.1%
